In the library only some 1.8% were active in any assay of this set; here they are far more common.
SDO1 yeast rescue = sdo1-depleted yeast growth rescue; S. cerevisiae sdo1-depleted JHY4D growth rescue, OD600 30 h; hits give high values; pdr5 snq2 efflux-pump mutant strain; AID 817; 140,000 compounds, 0.21% hits; z-score at 10 µM;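 active = z-score above 3 at both the 24 hr and the 30 hr optical density reads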
Measles CPE = protection of cells from measles virus | Measles virus-infected cells, CPE protection, absorbance | protection (pct of control), % at 4 µM | 140,000 compounds, 1.5% hits | AID 841; in the data active = protection mostly above about 24%, no sharp cut-off; inactive = mostly below about 26%
Phagocytosis inh = inhibitors of macrophage phagocytosis | AID 1029 | inhibition, % at 5 µM | J774A.1 macrophage IgG-bead phagocytosis, imaging | 110,000 compounds, 0.07% hits;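 active = inhibition above the mean of the plate negative controls plus 5 SD, cut at about 13% in these data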;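 also: phagocytic index as fraction of beads internalized from green versus red external bead signal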
Each line names hits and unclear results; the compound was inactive in the other large screens; [ ] = remark or other dose.

CCN(CC)S(=O)(=O)c1cc(C(=O)Nc2nncs2)c(Cl)cc1Cl	Phagocytosis inh 26.4
O=C1NC2(CCCCC2)N=C1c1ccc(F)cc1	none
Cc1ccc2cc3cc(C(=O)NCc4ccc5c(c4)OCO5)oc3nc2c1	Measles CPE 33.9
COc1cc(OC)c(NS(=O)(=O)c2cc(C(=O)OC(C)C(=O)NC3CC3)c(Cl)cc2Cl)cc1Cl (configuration not stated)	none
CC(C)CC(=O)Nc1ccc(C(=O)NN2C(=O)c3ccccc3C2=O)cc1	none (no result: Phagocytosis inh)
Cn1c(SCC(=O)OC2CCCCC2)nnc1-c1ccco1	none (no result: Phagocytosis inh)
Cc1ccc(CNC(=O)COC(=O)CCCOc2ccc(Cl)cc2Cl)cc1	none
NC(=O)N1CCN(C(=O)c2ccco2)CC1	none
CC1CC(=O)N(CC(=O)NCc2ccco2)c2ccccc2S1 (configuration not stated)	none
CC1(C2(O)CC(c3ccccc3)ON2)CCCCC1 (configuration not stated)	Measles CPE 29
Cc1ccc(N(CN2CCCC2=O)C(=O)c2ccc(OC(C)C)cc2)cc1	none
CC(C)CNS(=O)(=O)c1ccc(OCC(=O)NCC2CCCO2)c(Cl)c1 (configuration not stated)	none (no result: Phagocytosis inh)
CC(C)(C)n1nnnc1C(c1cccc(C(F)(F)F)c1)N1CCOCC1 (configuration not stated)	Measles CPE 27.4
CCS(=O)(=O)NCC(c1ccco1)N1CCN(c2ccc(F)cc2)CC1 (configuration not stated)	none
Cn1c(SCC(=O)N2CCCCC2)nc2cccnc21	none
Cc1ccccc1C(=O)N/N=C/c1ccc([N+](=O)[O-])s1	Measles CPE 43.6
CC(=O)Nc1ccc(S(=O)(=O)N(C)c2ccccc2)cc1	none
Cn1cc(Br)cc2nc(C(F)(F)F)nc1-2	none
Cc1ccc(OCC(O)CN2C(=O)NC(C)(C)C2=O)cc1 (configuration not stated)	none (no result: Phagocytosis inh)
C=CCSc1nc(C)cc(/C=C\c2ccccc2)c1C#N	none (no result: Phagocytosis inh)
CCC(=O)N/N=C/c1ccc(OS(=O)(=O)c2ccccc2)cc1	Measles CPE 17.6
CC1=CS/C(=C(/C#N)C(=O)N2CCCCC2)N1c1ccccc1	Measles CPE 32.9
Cc1ccc(C(=O)Oc2cc(-c3ccccc3)no2)cc1	none
COCCSc1ccccc1C(=O)N1CCN(Cc2ccc3c(c2)OCO3)CC1	Measles CPE 50.8
Cc1ccc(C2=[N+]([O-])C3(CCCCC/C3=N\O)N(O)C2(C)C)o1 (configuration not stated)	none
Cc1ccc(C(=O)N/C(=C\c2cn(-c3ccccc3)nc2-c2ccccc2)C(=O)N2CCOCC2)cc1	none (no result: Phagocytosis inh)
COCCN1C(=O)c2ccccc2C(C(=O)N2CCN(c3ccccn3)CC2)C1c1ccc(F)cc1 (configuration not stated)	none (no result: Phagocytosis inh)
CCCOC(=S)NC(=O)c1sc2ccccc2c1Cl	none (no result: Phagocytosis inh)
Cc1nn(Cc2ccc(Cl)cc2Cl)c(C)c1NC(=O)c1sc2ccccc2c1Cl	none
C/C(CCN1CCc2nc(-c3ccccc3)c(-c3ccccc3)cc2C1)=N\O[C@@H](C)c1cn([C@H](CO)Cc2ccccc2)nn1	none (no result: Phagocytosis inh)
CCOC(=O)N1CCN(C(=O)c2cnn3c(C)c(Cc4ccc(C)cc4)c(C)nc23)CC1	none
COc1cc(C)c(Br)cc1S(=O)(=O)N1CCCC1	Measles CPE 30.2
Cn1c(SCC(=O)N2CCc3ccccc32)nnc1-c1ccc(S(=O)(=O)N2CCCC2)cc1	none
O=C(NS(=O)(=O)Oc1ccc(Cl)cc1)OC[C@@H]1CCCN2CCCC[C@H]12	none
O=C1CC(N2CCOCC2)C(=O)N1Cc1ccc(N2CCCC2=O)cc1 (configuration not stated)	Measles CPE 42.2
CCC(C)NC(=O)Cn1c(COc2ccc(Cl)cc2Cl)nc2ccccc21 (configuration not stated)	none
N#CCCN1CCN(S(=O)(=O)c2ccc(S(=O)(=O)NC3CCCC3)cc2)CC1	Measles CPE 40.2
c1ccc(-c2nnc(CSc3nc4ccccc4[nH]3)o2)cc1	Measles CPE 33.4
CCN1C(=O)C(CC(=O)NCc2ccc(Cl)cc2)N(CC)C1=O (configuration not stated)	none
Clc1ccc(-n2c(SC/C=C/c3ccccc3)nnc2-c2cccnc2)cc1	none
CNS(=O)(=O)c1cccc(C(=O)OCC(=O)c2cc(C)n(-c3ccc4c(c3)OCO4)c2C)c1	none
O=C(CN1CCOCC1)Nc1cccc(Cl)c1Cl	none
O=C(NC1=NCCS1)C1Cc2ccccc2CN1C(=O)c1ccccc1 (configuration not stated)	Measles CPE 29.2
COc1cc(/C=N\NC(=O)CNC(=O)C2COc3ccccc3O2)ccc1O (configuration not stated)	Measles CPE 29.7
CCN(CC)S(=O)(=O)c1ccc(C2CNC(=O)C2)cc1 (configuration not stated)	none
CC(=O)Nc1ccc(S(=O)(=O)N(C)c2ccc(O)cc2)cc1	Measles CPE 43.6
CCSc1nnc(NC(=O)CSc2nnc(CNC(=O)c3ccc(OC)c(OC)c3)o2)s1	none
CCC(=O)/C=C1/Sc2ccc(OC)cc2N1CC	none (no result: Phagocytosis inh)
CCCCC(CC)C(=O)NCC(C)NC(=O)C(CC)CCCC (configuration not stated)	none
O=[N+]([O-])c1ccccc1/C=N/n1c(-c2cccnc2)n[nH]c1=S	none
COc1cnn(Cc2ccccc2)c(=O)c1SCc1ccccc1	none
Nc1ccc(N2CCN(C(=O)c3ccco3)CC2)cc1	Measles CPE 59.7 (no result: Phagocytosis inh)
O=C(O)C1C2C=CC(C2)C1C(=O)NCCCN1CCOCC1 (configuration not stated)	none
O=C(Nc1ccc(N2CCN(C(=O)c3ccccc3)CC2)cc1)c1cc2ccccc2o1	none
CSc1nnc2c(n1)c(C)nn2-c1ccc(C)cc1	Measles CPE 38 (no result: Phagocytosis inh)
COc1cccc(C2C(C(=O)c3cccs3)=C(O)C(=O)N2c2cc(C)on2)c1 (configuration not stated)	Measles CPE 37.1
CCS(=O)(=O)c1ccc(C(=O)Nc2cccc(Cl)c2)c(Cl)c1Cl	none
O=C(CN1CCN(S(=O)(=O)c2cc(Cl)ccc2Cl)CC1)Nc1ccc2c(c1)OCCO2	Measles CPE 42.1
CC(Sc1nnnn1-c1ccccc1)C(=O)Nc1ccc(Cl)cn1 (configuration not stated)	none
O=C(OCC(=O)N1CCCc2ccccc21)c1cncc(Br)c1	none
COCC(C)N=C1NN=C(c2c[nH]c3ccccc23)CS1 (configuration not stated)	none
CCc1ccc(C(=O)NC(CCSC)C(=O)O)cc1 (configuration not stated)	none
Cc1ccc(Cn2ccc(NC(=O)c3nc4ncccn4n3)n2)cc1	Measles CPE 39
CCS(=O)(=O)c1ccc(C(=O)Nc2ccccc2)c(Cl)c1Cl	Measles CPE 89.2 (no result: Phagocytosis inh)
COC(=O)c1cccc(NC(=O)CN2CCN(Cc3ccccc3)CC2)c1	none
Cc1ccc(C(=O)Nc2ccc3nc(C)sc3c2)s1	Measles CPE 59.7
CCN1CCN(C(c2nnnn2Cc2ccc3c(c2)OCO3)C(C)C)CC1 (configuration not stated)	Measles CPE 56.4 (no result: Phagocytosis inh)
Cc1ccc(Cn2ccc(NC(=O)c3noc4c3CCCC4)n2)cc1	none
Cc1ccc(CNC(=O)C(=O)NCC2OCCN2S(=O)(=O)c2cccs2)cc1 (configuration not stated)	none (no result: Phagocytosis inh)
Cc1occc1C(=O)Nc1ccc(Br)cc1F	none
COC(=O)[C@@H](NC(=O)NCc1ccc(F)cc1)C(C)C	none
O=C(/C=C/c1cccs1)Nc1ccc(Br)cn1	none
O=C(c1ccco1)N1CCN(C(=O)C(Cc2ccccc2)NS(=O)(=O)c2cccs2)CC1 (configuration not stated)	none

Bioassay records as filed in PubChem BioAssay.
